Laboratory results taken from PubChem BioAssay AID1159580 (chemical genetic matrix, 2015).
Where “and” joins values, the source holds several entries; their conditions need not be identical. Identical values can stand only once. The campaign covered roughly 5,500 compounds. About 2,000 (36%) were called active. About 18% were inconclusive and are not listed. Cut-off read from the data, not from the text of the source: active = normalized growth mostly below about 0.91 (no sharp cut-off); inconclusive = no clear call, values can overlap the other calls; inactive = mostly above about 0.92. Some of the results follow.

Test: chemical genetic growth profiling, strain panel (AID 1159580);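 note: tested at 20 µM; growth read once vehicle control cultures reached saturation at 30 °C; 1 = growth at the plate median or of vehicle wells; lower values mean less growth of the strain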
Conditions: S. cerevisiae deletion strains, growth OD

Measured: normalized growth

COC(=O)C1=CO[C@@H](O[C@@H]2O[C@H](CO)[C@@H](O)[C@H](O)[C@H]2O)[C@@H]2[C@@H](C)[C@@H](O)C[C@H]12
inactive: locus YAL013W, strain DEP1, hits give low values 1 | locus YAL021C, strain ccr4, hits give low values 0.973 | locus YAL026C, strain drs2, hits give low values 1.01 | locus YAL030W, strain snc1, hits give low values 0.996 | locus YBL061C, strain skt5, hits give low values 0.999 | locus YBR009C, strain hhf1, hits give low values 0.998 | locus YBR021W, strain FUR4, hits give low values 1.02 | locus YBR023C, strain chs3, hits give low values 0.994 | locus YBR171W, strain sec66, hits give low values 1 | locus YBR229C, strain ROT2, hits give low values 1.01 | locus YBR231C, strain swc5, hits give low values 1.01 | locus YBR279W, strain paf1, hits give low values 0.989 | locus YCL011C, strain gbp2, hits give low values 0.997 | locus YCL016C, strain dcc1, hits give low values 0.979 | locus YCL029C, strain bik1, hits give low values 0.989 | locus YCL061C, strain MRC1, hits give low values 0.973 | locus YCL069W, strain vba3, hits give low values 0.999 | locus YCR088W, strain abp1, hits give low values 0.998 | locus YDL005C, strain med2, hits give low values 0.989 | locus YDL035C, strain GPR1, hits give low values 1.02 | locus YDL040C, strain nat1, hits give low values 1 | locus YDL074C, strain BRE1, hits give low values 1 | locus YDL101C, strain DUN1, hits give low values 0.996 | locus YDL134C, strain PPH21, hits give low values 1.08 | locus YDL185W, strain tfp1, hits give low values 0.967 | locus YDL192W, strain arf1, hits give low values 1 | locus YDR001C, strain nth1, hits give low values 1 | locus YDR069C, strain doa4, hits give low values 0.998 | locus YDR101C, strain arx1, hits give low values 0.977 | locus YDR137W, strain rgp1, hits give low values 1 | locus YDR150W, strain NUM1, hits give low values 0.993 | locus YDR159W, strain sac3, hits give low values 0.998 | locus YDR162C, strain NBP2, hits give low values 1.01 | locus YDR195W, strain ref2 0.989 | locus YDR297W, strain sur2, hits give low values 0.996 | locus YDR318W, strain mcm21, hits give low values 1.01 | locus YDR334W, strain swr1, hits give low values 1.01 | locus YDR335W, strain msn5, hits give low values 0.995 | locus YDR388W, hits give low values 0.995 | locus YDR392W, strain spt3, hits give low values 0.891 | locus YDR502C, strain sam2, hits give low values 1.01 | locus YEL003W, strain gim4, hits give low values 1.02 | locus YEL037C, strain rad23, hits give low values 1.01 | locus YEL061C, strain CIN8 (second series), hits give low values 1 | locus YEL061C, strain CIN8, hits give low values 1.01 | locus YER015W, strain faa2, hits give low values 0.995 | locus YER016W, strain bim1, hits give low values 0.999 | locus YER110C, hits give low values 0.976 | locus YER111C, strain swi4, hits give low values 0.991 | locus YER155C, strain BEM2 (second series), hits give low values 0.986 | locus YER155C, strain BEM2, hits give low values 0.997 | locus YER167W, strain BCK2, hits give low values 1 | locus YFR010W, strain ubp6, hits give low values 1 | locus YGL078C, strain dbp3, hits give low values 0.989 | locus YGL086W, strain mad1, hits give low values 0.943 | locus YGL167C, strain pmr1, hits give low values 1.01 | locus YGL173C, strain kem1, hits give low values 1.02 | locus YGL227W, strain vid30, hits give low values 0.994 | locus YGL240W, strain doc1, hits give low values 0.987 | locus YGL248W, strain PDE1, hits give low values 1.02 | locus YGL253W, strain hxk2, hits give low values 1.01 | locus YGR078C, strain PAC10, hits give low values 1 | locus YGR135W, strain pre9, hits give low values 1 | locus YGR229C, strain SMI1, hits give low values 1.03 | locus YGR252W, strain gcn5, hits give low values 1.14 | locus YHR013C, strain ard1, hits give low values 1.03 | locus YHR027C, strain rpn1, hits give low values 1 | locus YHR030C, strain SLT2, hits give low values 0.992 and 1.04 | locus YHR079C, strain IRE1 (second series), hits give low values 0.979 | locus YHR079C, strain IRE1, hits give low values 1.06 | locus YHR094C, strain hxt1, hits give low values 0.998 | locus YHR129C, strain ARP1, hits give low values 1 | locus YHR142W, strain chs7, hits give low values 1 | locus YHR200W, strain rpn10, hits give low values 0.979 | locus YIL066C, strain RNR3, hits give low values 1.01 | locus YIL073C, strain SPO22, hits give low values 0.986 | locus YIL125W, strain kgd1, hits give low values 0.985 | locus YIR030C, strain dcg1, hits give low values 0.996 | locus YJL092W, strain hpr5, hits give low values 1 | locus YJL095W, strain BCK1 (second series), hits give low values 1 | locus YJL095W, strain BCK1, hits give low values 1.04 and 1 | locus YJL115W, strain asf1, hits give low values 0.999 | locus YJL129C, strain trk1, hits give low values 0.986 | locus YJL134W, strain LCB3, hits give low values 1 | locus YJL154C, strain vps35, hits give low values 1.01 | locus YJL164C, strain tpk1, hits give low values 1 | locus YJL166W, strain qcr8, hits give low values 0.972 | locus YJL168C, strain set2, hits give low values 0.978 | locus YJL187C, strain SWE1 (second series), hits give low values 1 | locus YJL187C, strain SWE1, hits give low values 1 | locus YJR043C, strain POL32, hits give low values 1.01 | locus YJR066W, strain TOR1, hits give low values 1.01 | locus YJR075W, strain HOC1, hits give low values 0.995 | locus YKL009W, strain mrt4, hits give low values 1.01 | locus YKL068W, hits give low values 0.987 | locus YKL085W, strain MDH1 (second series), hits give low values 0.978 | locus YKL085W, strain MDH1, hits give low values 0.978 | locus YKL160W, strain elf1, hits give low values 0.961 | locus YKL190W, strain CNB1, hits give low values 1 | locus YKR001C, strain vps1, hits give low values 0.999 | locus YKR026C, strain gcn3, hits give low values 0.997 | locus YKR091W, strain srl3, hits give low values 0.992 | locus YLL001W, strain dnm1, hits give low values 0.973 | locus YLL026W, hits give low values 1 | locus YLL041C, strain sdh2, hits give low values 0.994 | locus YLR027C, strain aat2, hits give low values 0.994 | locus YLR039C, strain RIC1, hits give low values 1.05 | locus YLR058C, strain SHM2, hits give low values 1.01 | locus YLR102C, strain apc9, hits give low values 0.984 | locus YLR113W, strain HOG1, hits give low values 0.991 | locus YLR221C, strain rsa3, hits give low values 0.971 | locus YLR258W, strain gsy2, hits give low values 0.981 | locus YLR262C, strain YPT6 (second series), hits give low values 0.985 | locus YLR262C, strain YPT6, hits give low values 1.08 | locus YLR268W, strain sec22, hits give low values 0.968 | locus YLR320W, strain mms22, hits give low values 0.964 | locus YLR330W, strain CHS5, hits give low values 0.984 | locus YLR342W, strain FKS1 (second series), hits give low values 1.04 | locus YLR342W, strain FKS1, hits give low values 0.995 | locus YLR357W, strain rsc2, hits give low values 0.986 | locus YLR370C, strain arc18, hits give low values 0.992 | locus YLR371W, strain rom2, hits give low values 0.973 | locus YLR384C, strain iki3, hits give low values 1 | locus YLR418C, strain cdc73, hits give low values 1.04 | locus YML016C, strain PPZ1, hits give low values 0.997 | locus YML032C, strain rad52, hits give low values 1.03 | locus YML120C, strain ndi1, hits give low values 0.99 | locus YML124C, strain tub3, hits give low values 0.988 | locus YMR058W, strain fet3, hits give low values 1 | locus YMR078C, strain ctf18, hits give low values 0.954 | locus YMR125W, strain sto1, hits give low values 0.97 | locus YMR129W, hits give low values 1.01 | locus YMR205C, strain PFK2, hits give low values 0.952 | locus YMR223W, strain ubp8, hits give low values 1.01 | locus YMR231W, strain pep5, hits give low values 1 | locus YMR263W, strain SAP30, hits give low values 0.996 | locus YMR307W, strain GAS1, hits give low values 1.18 | locus YNL067W, strain RPL9B, hits give low values 1 | locus YNL071W, strain lat1, hits give low values 1 | locus YNL183C, strain NPR1, hits give low values 1 | locus YNL209W, strain ssb2, hits give low values 1 | locus YNL233W, strain BNI4, hits give low values 1 | locus YNL248C, strain rpa49, hits give low values 0.982 | locus YNL250W, strain rad50, hits give low values 0.939 | locus YNL271C, strain bni1, hits give low values 0.989 | locus YNL298W, strain CLA4, hits give low values 1 | locus YNL307C, strain MCK1, hits give low values 0.979 | locus YNL322C, strain KRE1 (second series), hits give low values 0.989 | locus YNR049C, strain mso1, hits give low values 0.997 | locus YNR052C, strain pop2, hits give low values 0.997 | locus YOL012C, strain htz1 1.13 | locus YOL147C, strain pex11, hits give low values 0.988 | locus YOR001W, strain rrp6, hits give low values 1 | locus YOR061W, strain CKA2, hits give low values 1.01 | locus YOR069W, strain VPS5, hits give low values 0.995 | locus YOR070C, strain gyp1, hits give low values 0.999 | locus YOR080W, strain dia2, hits give low values 0.997 | locus YOR083W, strain WHI5, hits give low values 0.958 | locus YOR106W, strain vam3, hits give low values 0.989 | locus YOR136W, strain idh2, hits give low values 0.991 | locus YOR144C, strain elg1, hits give low values 0.993 | locus YOR184W, strain ser1, hits give low values 1 | locus YOR231W, strain MKK1, hits give low values 1.03 | locus YOR265W, strain rbl2, hits give low values 0.999 | locus YOR270C, strain vph1, hits give low values 1.02 | locus YOR290C, strain snf2, hits give low values 0.98 | locus YOR316C, strain cot1, hits give low values 0.996 | locus YPL051W, strain arl3, hits give low values 0.977 | locus YPL055C, strain LGE1, hits give low values 1.01 | locus YPL078C, strain atp4, hits give low values 0.965 | locus YPL106C, strain sse1, hits give low values 0.948 | locus YPL240C, strain hsp82, hits give low values 0.996 | locus YPL256C, strain CLN2, hits give low values 1.05 | locus YPR119W, strain clb2, hits give low values 0.981 | locus YPR141C, strain kar3, hits give low values 0.977 | locus YPR163C, strain tif3, hits give low values 0.984 | locus YPR167C, strain met16, hits give low values 0.995 | strain wtn01, hits give low values 0.948
